Many of the other results were omitted from the sample, so hits are more common in it than they were.
IL1B secr inh: inflammasome signaling inhibition, IL-1 beta readout | activity change, % at 57.5 µM | actives 4.7% (n = 360,000) | THP-1 LPS/ATP IL-1B secretion, AlphaLISA, 16 h; stronger effect = lower value; in the data active = activity change below about -50%; inconclusive = mostly about -30% to -49%
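Secreted IL-1B measured by AlphaLISA bead assay after 16 h compound exposure of THP-1 cells; compounds (final up to 57.5 uM) added 1 h before LPS (250 ng/mL) and ATP (1.25 mM) stimulation; lower signal means less secretion.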
HT1080NT lethal: kills 2HG-producing HT-1080-NT fibrosarcoma cells; actives 1.6% (n = 360,000); AID 686970; Potency, µM (doses to about 46.1 µM), for inactives: at the top dose activity, negative = less viability, most hits filed as cytotoxic; HT-1080-NT fibrosarcoma viability, CellTiter-Glo ATP luminescence, 48 h;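 also: NT is the 2HG producing partner of a matched IDH1 knockdown line; potency is read from the fitted curve at half-maximal effect; 0% = DMSO-treated cells and -100% = media-only wells without cells; nearly all actives have a fitted effect of over 55% in size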
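HT-1080-NT fibrosarcoma cells (2HG-overproducing), 750 cells/well in RPMI with 5% FBS, dosed after 2 h and incubated 48 h at 37C. CellTiter-Glo luminescence normalized to DMSO and no-cell wells; concentration-response curves fitted and classed.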
TDP1 cell noCPT: qHTS for Inhibitors of human tyrosyl-DNA phosphodiesterase 1 (TDP1): qHTS in cells in absence of CPT; AID 686978, 2013; Potency, µM (highest dose often 46.2 µM), without a hit: at the highest dose activity change, negative = growth inhibition, actives largely listed as inhibitors; actives 15% (n = 420,000); DT40 Tdp1-/- hTDP1 cells, no CPT, ATP luminescence, 48 h; also: potency is read from the fitted curve at half-maximal effect; nearly all actives have a fitted effect of over 55% in size
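Growth of hTDP1-complemented DT40 Tdp1-knockout cells is measured by ATP luminescence after at least 48 hr compound exposure at 37 °C, with DMSO substituting for the 20 nM CPT used in the parallel screen.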
ALOX12 inh: inhibitors of human 12S-lipoxygenase ALOX12; Potency, µM (titrated, usually from 108 µM), for inactives: at the top dose activity change, negative = inhibition, most hits filed as inhibitors; P18054; actives 1.1% (n = 580,000); purified 12hLO, xylenol orange hydroperoxide absorbance; AID 1671190; also: potency is read from the fitted curve at half-maximal effect
Target sequence (P18054 whole entry, looked up): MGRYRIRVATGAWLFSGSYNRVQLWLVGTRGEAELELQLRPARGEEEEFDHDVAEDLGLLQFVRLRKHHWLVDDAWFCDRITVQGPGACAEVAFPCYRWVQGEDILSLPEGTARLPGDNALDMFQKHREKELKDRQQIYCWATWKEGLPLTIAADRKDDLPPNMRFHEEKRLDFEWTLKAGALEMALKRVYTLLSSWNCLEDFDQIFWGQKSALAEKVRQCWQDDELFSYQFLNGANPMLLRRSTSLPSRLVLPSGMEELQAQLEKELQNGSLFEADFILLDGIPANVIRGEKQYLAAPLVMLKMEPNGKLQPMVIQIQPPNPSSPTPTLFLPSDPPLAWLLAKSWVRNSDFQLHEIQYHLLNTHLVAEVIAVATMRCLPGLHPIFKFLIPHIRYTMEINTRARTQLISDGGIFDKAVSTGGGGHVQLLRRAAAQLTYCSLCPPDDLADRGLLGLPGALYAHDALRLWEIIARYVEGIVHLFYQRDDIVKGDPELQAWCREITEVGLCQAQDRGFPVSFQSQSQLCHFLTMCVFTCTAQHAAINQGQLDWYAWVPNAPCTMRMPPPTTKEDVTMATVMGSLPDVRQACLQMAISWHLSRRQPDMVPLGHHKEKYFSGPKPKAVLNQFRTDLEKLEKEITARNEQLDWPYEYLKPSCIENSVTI
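Purified human 12hLO (150 nM final) in 25 mM Hepes, 0.01% Triton X-100, pH 7.0 was preincubated 15 min at room temperature with compound. Then 40 uM arachidonic acid was added, 30 min. Hydroperoxide was read by Fe-XO absorbance ratio 573/405 nm.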
TDP1 cell CPT: DT40-hTDP1 cell growth loss with CPT; actives 12% (n = 420,000); chicken DT40 Tdp1-/-;hTDP1 cells + 20 nM CPT, ATP luminescence, 48 h; Potency, µM (doses to about 46.2 µM), inactives show at the highest dose activity change, negative = growth inhibition, hits mostly inhibitors; also: potency is read from the fitted curve at half-maximal effect; nearly all actives have a fitted effect of over 55% in size
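Chicken DT40 Tdp1-/- cells complemented with human TDP1, 400 cells/well, exposed to compounds plus 20 nM camptothecin for at least 48 h at 37 C; viability read as ATP content by CellTiter-Glo luminescence.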
HT1080 IDH1KD tx: HT-1080 IDH1 knockdown cell toxicity (counter line). actives 2% (n = 360,000). HT-1080 IDH1 knockdown viability, ATP luminescence, 48 h. Potency, µM (doses to about 46.1 µM), without a hit: at the highest dose activity, negative = toxicity, hits mostly cytotoxic;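 also: potency is read from the fitted curve at half-maximal effect; 0% = DMSO wells and -100% = cell-free medium wells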
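Knockdown cells (IDH1KD HT-1080) received compounds 2 h after plating at 750 cells/well and were kept 48 h at 37 °C in 5% FBS RPMI. A CellTiter-Glo luminescence read gave % activity for curve fitting.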
The depositor's hits bear a star; ? = inconclusive; nt = no result given; [ ] = remark or other dose. Unless noted, calls follow the shape of the dose curve; as a rule, active = well fitted curve in the direction sought with a large enough effect; inconclusive = small, poorly fitted or top-dose-only effect, or another doubt; inactive = no such curve, though single readings can be large; an effect the other way counts as inactive or inconclusive. Unless noted, % is scaled to controls: 0 for no effect and ±100 for the full control effect.

SMILES | IL1B secr inh | HT1080NT lethal | TDP1 cell noCPT | ALOX12 inh | TDP1 cell CPT | HT1080 IDH1KD tx
COCCN1C(=O)c2ccccc2C(C(=O)Nc2nnc(C(C)C)s2)C12CCCCC2 (stereo not drawn) | nt | nt | nt | 15% | nt | nt
CCOc1ccc(CCN2C(=S)N([C@@H](Cc3ccc(O)cc3)CN3CCC[C@@H]3CN3C(=S)NC[C@@H]3Cc3ccccc3)C[C@@H]2Cc2ccccc2)cc1 | -18 | -6% | ? | 2% | ? | -6%
OCCCNc1ncnc2sc3c(c12)CCN(Cc1ccccc1)C3 | 3 | -6% | 18µM* | 57% | ? | 1%
CC(NC(=O)c1ccc(CS(C)(=O)=O)cc1)c1ccccc1F (stereo not drawn) | nt | nt | nt | -12% | nt | nt
Cc1[nH]c(C)c(S(=O)(=O)Nc2ccc(OC(F)(F)F)cc2)c1C(=O)N1CCCCC1 | ? | -16% | 16µM* | -3% | 21µM* | -18%
COc1ccc(NC(=O)C2(S(=O)(=O)c3ccc(C)cc3)CC2)cc1OC | -5 | 21% | -27% | -13% | -2% | 1%
Cc1ccc(Cn2c(C(=O)NCCCN3CCOCC3)cc3sccc32)cc1 | 22 | 16µM* | ? | nt | -24% | ?
COc1ccc(OCC(O)CN2CCc3ccccc3C2)cc1 (stereo not drawn) | -15 | 5% | 3% | -2% | -6% | -2%
CCc1cccc(NC(=O)Cn2c(=O)n(CC3CCC(C(=O)NCCc4ccccc4)CC3)c(=O)c3ccccc32)c1 (stereo not drawn) | nt | nt | 13µM* | -21% | 21µM* | nt
N#CC1=C(N)S[C@H](C(=O)C23CC4CC(CC(C4)C2)C3)[C@H]1c1ccncc1 | -15 | 23µM* | ? | nt | ? | ?
COc1ccc(NC(=O)Nc2cc(C)cc(C)c2)cn1 | -2 | 2% | ? | 419% | -17% | 0%
CCOC(=O)CC1C(=O)NCCN1C(=S)NC(=O)c1ccc(C)c(Br)c1 (stereo not drawn) | -16 | 1% | 5.2µM* | ? | 5.8µM* | 6%
Fc1ccc(-c2nc3ccncc3[nH]2)cc1 | -5 | -7% | -14% | 7% | -23% | -4%
Cc1ccc2nc(NCc3ccccc3)c(C#N)cc2c1 | 30 | 14% | 0% | -10% | 2% | 13%
CC(=O)Oc1ccc(Cn2c(C)c(C(=O)NCCC#N)sc2=O)cc1 | 42 | 6% | ? | 19% | ? | 26%
COc1ccc(OC)c(S(=O)(=O)n2nc(-c3ccccc3)cc2N)c1 | 10 | -19% | -25% | -6% | -30% | -20%
CCc1ccc2[nH]c(=O)c(CN(Cc3cccs3)Cc3nnnn3Cc3ccccc3)cc2c1 | nt | nt | 13µM* | nt | ? | nt
Cc1nc([N+](=O)[O-])c(Br)n1CC(=O)c1cccc([N+](=O)[O-])c1 | -98* | -25% | 16µM* | ? | 15µM* | ?
CCN1/C(=C\C=C(C(C)=O)C(C)=O)Sc2ccccc21 | -7 | 2% | ? | -49% | ? | -11%
CC(=O)c1cccc(NC(=S)NC(=O)c2cccc(C)c2)c1 | -6 | 2% | -31% | 32µM* | 1% | 0%
Cc1ccc(CN(Cc2ccco2)c2cnc(S(C)(=O)=O)nc2C(=O)Nc2ccc(Br)cc2)o1 | nt | nt | ? | -21% | 18µM* | nt
Cc1nnsc1C(=O)N/N=C/c1ccc2ccccc2c1O | 57 | 4.1µM* | 0.82µM* | -12% | 1µM* | 3.7µM*
COc1ccc(C2NC(=O)C(C#N)=C(S)N2c2ccccc2)cc1OC (stereo not drawn) | -2 | 0% | ? | ? | -14% | 11%
COc1ccc(/C=C/c2c([N+](=O)[O-])c(=O)n(C)c(=O)n2C)c(OC)c1OC | -58* | -20% | ? | ? | -8% | -16%
O=CNNC(=S)NCc1ccccc1 | nt | nt | nt | -19% | nt | nt
CN(C)c1nc(OCCNC(=O)COc2ccccc2Cl)nc(N(C)C)n1 | 12 | 23% | 10µM* | 0% | ? | 15%
CCCC[N+](CC#CCO)(CC#Cc1ccccc1)CCCC | -14 | -7% | 9.2µM* | 1% | ? | -18%

Compound activity as filed in PubChem BioAssay.
